Laboratory results reported in PubChem BioAssay AID1159580 (chemical genetic matrix, 2015).
Several values for one entry are separate records, joined by “and”; a condition that tells them apart may be missing. Equal values may be shown once. About 2,000 (36%) of roughly 5,500 compounds were called active. Roughly 18% stayed inconclusive and do not appear here. Rule as the data show it: active = normalized growth mostly below about 0.91 (no sharp cut-off); inconclusive = no clear call, values can overlap the other calls; inactive = mostly above about 0.92. The list shows a part of the results.

Test: chemical genetic growth profiling, strain panel (AID 1159580);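 also: tested at 20 µM; growth read once vehicle control cultures reached saturation at 30 °C; 1 = growth at the plate median or of vehicle wells; lower values mean less growth of the strain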
Settings: growth OD

Measured: normalized growth

C1CCc2nnnn2CC1
inactive: S. cerevisiae deletion strains, locus YJR075W, strain HOC1, hits give low values 1.03 and 1.01 | S. cerevisiae deletion strains, locus YKL009W, strain mrt4, hits give low values 1.03 | S. cerevisiae deletion strains, locus YKL068W, hits give low values 1.02 | S. cerevisiae deletion strains, locus YKL085W, strain MDH1 (second series), hits give low values 1 | S. cerevisiae deletion strains, locus YKL085W, strain MDH1, hits give low values 1 | S. cerevisiae deletion strains, locus YKL160W, strain elf1, hits give low values 1.01 | S. cerevisiae deletion strains, locus YKL190W, strain CNB1, hits give low values 1 | S. cerevisiae deletion strains, locus YKR001C, strain vps1, hits give low values 1.02 | S. cerevisiae deletion strains, locus YKR026C, strain gcn3, hits give low values 1.01 | S. cerevisiae deletion strains, locus YKR091W, strain srl3, hits give low values 1 | S. cerevisiae deletion strains, locus YLL001W, strain dnm1, hits give low values 1 | S. cerevisiae deletion strains, locus YLL026W, hits give low values 1 | S. cerevisiae deletion strains, locus YLL041C, strain sdh2, hits give low values 1 | S. cerevisiae deletion strains, locus YLR027C, strain aat2, hits give low values 1 | S. cerevisiae deletion strains, locus YLR039C, strain RIC1, hits give low values 1.03 | S. cerevisiae deletion strains, locus YLR058C, strain SHM2, hits give low values 1.02 | S. cerevisiae deletion strains, locus YLR102C, strain apc9, hits give low values 1 | S. cerevisiae deletion strains, locus YLR113W, strain HOG1, hits give low values 0.985 | S. cerevisiae deletion strains, locus YLR221C, strain rsa3, hits give low values 1.01 | S. cerevisiae deletion strains, locus YLR258W, strain gsy2, hits give low values 1.01 | S. cerevisiae deletion strains, locus YLR262C, strain YPT6 (second series), hits give low values 1.02 | S. cerevisiae deletion strains, locus YLR262C, strain YPT6, hits give low values 1.04 | S. cerevisiae deletion strains, locus YLR268W, strain sec22, hits give low values 1.05 | S. cerevisiae deletion strains, locus YLR320W, strain mms22, hits give low values 1.01 | S. cerevisiae deletion strains, locus YLR330W, strain CHS5, hits give low values 1 | S. cerevisiae deletion strains, locus YLR342W, strain FKS1 (second series), hits give low values 1.01 | S. cerevisiae deletion strains, locus YLR342W, strain FKS1, hits give low values 1.01 | S. cerevisiae deletion strains, locus YLR357W, strain rsc2, hits give low values 0.983 | S. cerevisiae deletion strains, locus YLR370C, strain arc18, hits give low values 1.01 | S. cerevisiae deletion strains, locus YLR371W, strain rom2, hits give low values 1.02 | S. cerevisiae deletion strains, locus YLR384C, strain iki3, hits give low values 0.999 | S. cerevisiae deletion strains, locus YLR418C, strain cdc73, hits give low values 1.02 | S. cerevisiae deletion strains, locus YML016C, strain PPZ1, hits give low values 1.01 | S. cerevisiae deletion strains, locus YML032C, strain rad52, hits give low values 1.03 | S. cerevisiae deletion strains, locus YML120C, strain ndi1, hits give low values 0.998 | S. cerevisiae deletion strains, locus YML124C, strain tub3, hits give low values 1.01 | S. cerevisiae deletion strains, locus YMR058W, strain fet3, hits give low values 1.01 | S. cerevisiae deletion strains, locus YMR078C, strain ctf18, hits give low values 1.02 | S. cerevisiae deletion strains, locus YMR125W, strain sto1, hits give low values 1.01 | S. cerevisiae deletion strains, locus YMR129W, hits give low values 1.01 | S. cerevisiae deletion strains, locus YMR205C, strain PFK2, hits give low values 1.03 | S. cerevisiae deletion strains, locus YMR223W, strain ubp8, hits give low values 0.987 | S. cerevisiae deletion strains, locus YMR231W, strain pep5, hits give low values 1 | S. cerevisiae deletion strains, locus YMR263W, strain SAP30, hits give low values 1.03 | S. cerevisiae deletion strains, locus YMR307W, strain GAS1, hits give low values 1.01 | S. cerevisiae deletion strains, locus YNL067W, strain RPL9B, hits give low values 1.03 | S. cerevisiae deletion strains, locus YNL071W, strain lat1, hits give low values 0.999 | S. cerevisiae deletion strains, locus YNL128W, strain TEP1, hits give low values 1.02 | S. cerevisiae deletion strains, locus YNL153C, strain GIM3, hits give low values 1.02 and 1.14 | S. cerevisiae deletion strains, locus YNL175C, strain NOP13, hits give low values 1.01 | S. cerevisiae deletion strains, locus YNL183C, strain NPR1, hits give low values 0.918 | S. cerevisiae deletion strains, locus YNL197C, strain WHI3, hits give low values 1.01 | S. cerevisiae deletion strains, locus YNL209W, strain ssb2, hits give low values 1.01 | S. cerevisiae deletion strains, locus YNL224C, strain SQS1, hits give low values 1.02 | S. cerevisiae deletion strains, locus YNL233W, strain BNI4, hits give low values 0.982 | S. cerevisiae deletion strains, locus YNL248C, strain rpa49, hits give low values 0.994 | S. cerevisiae deletion strains, locus YNL250W, strain rad50, hits give low values 1 | S. cerevisiae deletion strains, locus YNL271C, strain bni1, hits give low values 1.02 | S. cerevisiae deletion strains, locus YNL298W, strain CLA4, hits give low values 1.01 | S. cerevisiae deletion strains, locus YNL307C, strain MCK1, hits give low values 1.01 | S. cerevisiae deletion strains, locus YNL322C, strain KRE1 (second series), hits give low values 1.01 | S. cerevisiae deletion strains, locus YNL322C, strain KRE1, hits give low values 1.01 and 1 | S. cerevisiae deletion strains, locus YNR049C, strain mso1, hits give low values 1.01 | S. cerevisiae deletion strains, locus YNR052C, strain pop2, hits give low values 1 | S. cerevisiae deletion strains, locus YOL006C, strain TOP1, hits give low values 1.08 | S. cerevisiae deletion strains, locus YOL012C, strain htz1 0.99 | S. cerevisiae deletion strains, locus YOL147C, strain pex11, hits give low values 1.01 | S. cerevisiae deletion strains, locus YOR001W, strain rrp6, hits give low values 1 | S. cerevisiae deletion strains, locus YOR061W, strain CKA2, hits give low values 1.01 | S. cerevisiae deletion strains, locus YOR069W, strain VPS5, hits give low values 1.02 | S. cerevisiae deletion strains, locus YOR070C, strain gyp1, hits give low values 0.999 | S. cerevisiae deletion strains, locus YOR080W, strain dia2, hits give low values 1 | S. cerevisiae deletion strains, locus YOR083W, strain WHI5 (second series), hits give low values 1.02 | S. cerevisiae deletion strains, locus YOR083W, strain WHI5, hits give low values 1.02 | S. cerevisiae deletion strains, locus YOR106W, strain vam3, hits give low values 1.01 | S. cerevisiae deletion strains, locus YOR136W, strain idh2, hits give low values 0.992 | S. cerevisiae deletion strains, locus YOR144C, strain elg1, hits give low values 1.01 | S. cerevisiae deletion strains, locus YOR184W, strain ser1, hits give low values 1.03 | S. cerevisiae deletion strains, locus YOR231W, strain MKK1, hits give low values 0.982 | S. cerevisiae deletion strains, locus YOR265W, strain rbl2, hits give low values 1.02 | S. cerevisiae deletion strains, locus YOR270C, strain vph1, hits give low values 1.04 | S. cerevisiae deletion strains, locus YOR290C, strain snf2, hits give low values 1.01 | S. cerevisiae deletion strains, locus YOR316C, strain cot1, hits give low values 1.01 | S. cerevisiae deletion strains, locus YPL051W, strain arl3, hits give low values 1.01 | S. cerevisiae deletion strains, locus YPL055C, strain LGE1, hits give low values 0.977 | S. cerevisiae deletion strains, locus YPL078C, strain atp4, hits give low values 1.01 | S. cerevisiae deletion strains, locus YPL106C, strain sse1, hits give low values 1 | S. cerevisiae deletion strains, locus YPL240C, strain hsp82, hits give low values 1.02 | S. cerevisiae deletion strains, locus YPL241C, strain CIN2, hits give low values 1 | S. cerevisiae deletion strains, locus YPL256C, strain CLN2, hits give low values 0.976 | S. cerevisiae deletion strains, locus YPR119W, strain clb2, hits give low values 1 | S. cerevisiae deletion strains, locus YPR141C, strain kar3, hits give low values 1 | S. cerevisiae deletion strains, locus YPR163C, strain tif3, hits give low values 1.02 | S. cerevisiae deletion strains, locus YPR167C, strain met16, hits give low values 1.01 | S. cerevisiae deletion strains, strain wtn01, hits give low values 1.02 | S. cerevisiae strains, strain wild type, hits give low values 1.01
